# Laboratory results as given in PubChem BioAssay.
# Active and inactive are the calls of the source.
# Experiments:
# [1] = A549 cell viability effects, profiling panel, calcein-AM fluorescence, 48 h, basal (AID 1162); details: higher = more signal
# [2] = adipocyte viability effects, profiling panel, cell-based, 3T3-L1 adipocytes, calcein-AM fluorescence, 48 h, basal (AID 1163); details: 3T3-L1 adipocytes viability, higher = more signal
# [3] = HepG2 cell viability effects, profiling panel, calcein-AM fluorescence, 48 h, basal (AID 1164); details: higher = more signal
# [4] = MM1S cell viability effects, profiling panel, calcein-AM fluorescence, 48 h, basal (AID 1165); details: higher = more signal;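 note: viability of MM1S multiple myeloma cells under basal unstimulated conditions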
# [5] = basal RPMI8226 viability, no added stimulus, profiling panel, cell-based, calcein-AM fluorescence, 48 h, PK04 Diversity Set (AID 1166); details: RPMI8226 myeloma viability, higher = more signal;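 note: cells grown under basal conditions without added stimulus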
# [6] = basal HepG2 mitochondrial membrane potential changes, profiling panel, cell-based, JC-1 fluorescence, 24 h, 100 nL compound (AID 1167); details: higher = more signal
# [7] = basal 3T3-L1 adipocyte mitochondrial potential changes, profiling panel, cell-based, JC-1 fluorescence, 3T3-L1 adipocytes, 24 h, 100 nL compound (AID 1168); details: JC-1 mitochondrial fluorescence, higher = more signal, called active from +8 up or from −8 down
# [8] = basal RPMI8226 mitochondrial membrane potential changes, profiling panel, cell-based, JC-1 fluorescence, 24 h, 100 nL compound (AID 1169); details: RPMI8226 myeloma, JC-1 mitochondrial potential fluorescence, higher = more signal
# [9] = basal MM1S mitochondrial membrane potential changes, profiling panel, cell-based, JC-1 fluorescence, 24 h, 100 nL compound (AID 1170); details: higher = more signal
# [10] = A549 lung cancer cell viability effects, profiling panel, resazurin fluorescence, 24 h, PK04 Diversity Set (AID 1171); details: higher = more signal, called active from +8 up or from −8 down
# Note: test concentration not given here.
Structure (SMILES),z-score [1],z-score [2],z-score [3],z-score [4],z-score [5],z-score [6],z-score [7],z-score [8],z-score [9],z-score [10]
CCOC(=O)C[C@H]1[C@H](OC(=O)c2cc3ccccc3oc2=O)[C@@H](NC(=O)c2ccccc2)c2cc(OCCCO)ccc2N1C(=O)c1ccccc1,0.102,1.36,-0.521,-0.836,-2.3,1.23,0.434 (inactive),-0.954,0.185,-0.238 (inactive)
C=CC[C@]1(C(=O)N2CCCCC2)N=C(c2ccc(OCCCO)cc2)O[C@H]1c1ccccc1CN=[N+]=[N-],-0.416,0.132,0.61,-1.11,-1.15,0.574,0.32 (inactive),-1.31,-0.576,0.482 (inactive)
CCCC[C@@H](O)C1=C(COC)C[C@H]2C(=O)N(C)C(=O)[C@H]2[C@H]1CO,1.28,1.13,1.48,-0.211,0.536,1.23,-0.987 (inactive),0.335,-1.98,0.368 (inactive)
C=CC[C@]1(C(=O)N2CCOCC2)COC(c2ccc(OCCCO)cc2)=N1,-0.559,0.147,-0.814,-0.405,-1.21,-0.658,-0.142 (inactive),0.846,-0.422,1.47 (inactive)
COc1ccc([Si](C)(C)[C@@H]2[C@@H](CCO)O[C@]3(C(=O)N(Cc4cccc(NC(=O)[C@H](C)O)c4)c4ccccc43)[C@H]2C)cc1,-3.78,-0.578,-4.53,-2.88,-4.36,-1.37,1.5 (inactive),-1.06,-2.24,-5.11 (inactive)
COc1ccc([Si](C)(C)[C@@H]2[C@@H](CCO)O[C@]3(C(=O)N(Cc4ccccc4)c4ccc(N5CCOC5=O)cc43)[C@H]2C)cc1,-1.39,1.67,-1.26,-2.34,-3.44,-0.309,0.168 (inactive),-0.947,-0.756,-1.94 (inactive)
NC(=O)[C@H]1[C@@H]2C(=O)O[C@@H](c3ccccc3)[C@@H](c3ccccc3)N2[C@@H](c2ccc(OCCO)cc2)[C@]12C(=O)Nc1ccc(C#CCCO)cc12,0.0067,0.272,0.456,0.227,0.167,-0.202,-0.383 (inactive),-0.398,-1.18,-0.0196 (inactive)
O=c1cccc(-c2ccc([N+](=O)[O-])cc2)o1,0.419,0.294,0.273,-0.369,-0.308,0.302,0.543 (inactive),0.379,-1.01,-0.0447 (inactive)
COC(=O)[C@@]1(Cc2ccc(F)cc2)[C@H]2c3cc(C(=O)N4CCCC4)n(CCc4c[nH]c5ccccc45)c3C[C@H]2CN1C(=O)c1ccccc1,-1.41,-0.743,-1.33,-1.57,-3.02,0.28,-0.222 (inactive),-0.915,-1.21,-1.22 (inactive)
C=CC[C@@]1(C(=O)NCCCOC)N=C(c2ccc(OCCCO)cc2)O[C@@H]1c1ccccc1N=[N+]=[N-],1.42,0.0373,-0.465,-1.06,0.241,1.62,0.863 (inactive),-0.178,-0.917,0.2 (inactive)
CCN(CC)c1ccc(N2CC=CC34O[C@@H]5/C=C\CCCOC(=O)C5[C@H]3C(=O)N(C(C)CO)[C@@H]4C2=O)cc1 (stereo not given in full),0.838,-0.536,1.43,1.67,0.403,0.8,0.744 (inactive),-0.441,0.135,0.0032 (inactive)
CCCNC(=O)[C@@]1(C)c2ccccc2C(=O)N(c2ccc(C)cn2)[C@H]1c1ccc(CO)cc1,0.666,0.343,-0.146,-0.108,0.526,0.204,-0.0622 (inactive),0.0215,0.43,-0.407 (inactive)
O=C1C2C=CC(C(O)c3cccc(O)c3)N(Nc3ccc([N+](=O)[O-])cc3)C2C(=O)N1c1ccccc1 (stereo not given),-0.505,-0.55,-0.0586,-0.0899,0.45,-2.01,-1.78 (inactive),-0.217,-1.25,0.014 (inactive)
C=C[C@H](C)[C@H](OC(=O)Nc1ccc(SC)cc1)c1ccc(OCCO)cc1,0.0889,0.954,-0.47,-0.889,-2.41,-2.67,0.508 (inactive),-0.781,-0.72,-1.48 (inactive)
C=CCC(OC(C)=O)[C@@H]1[C@@H](N(Cc2cccc3ccccc23)C(=O)Cc2ccc(F)cc2)c2cc(OCCCO)ccc2N1C(=O)c1ccc2ccccc2c1 (stereo not given in full),0.937,1,0.975,-0.222,-0.754,2.9,-0.249 (inactive),-0.774,-0.45,1.25 (inactive)
